Data published in PubChem BioAssay (NCATS).
Results filed as inconclusive are left out. Unmarked numbers belong to inactive results. Active and inactive are the calls of the source. Calls follow the shape of the dose curve; as a rule, active = well fitted cell-killing curve with a large enough effect; inconclusive = small, poorly fitted or top-dose-only effect, or effect the other way; inactive = no such curve, though single readings can be large or run the other way.

Assay: Quantitative highthroughput screen to assess conditional lethalithy of SEM cells grown in Human Plasma-Like Medium with dialyzed fetal bovine serum (HPLM+ds) (AID 1963882); also: nearly all actives have a fitted effect of over 35% in size
Details: SEM B-ALL cells in HPLM+ds, CellTiter-Glo viability, 48 h; series mostly up to 45.8 µM; viability: at the top concentration
From the text: Assay Provider: Jason Cantor Ph.D.
Department of Biochemistry
University of Wisconsin-Madison, Madison, WI, USA
Chemical screening studies have identified drug sensitivities across hundreds of cancer cell lines but most putative therapeutics fail to translate. Discovery and development of drug candidates in models that more accurately reflect nutrient levels in human blood is a major challenge. Here we performed high-throughput screens in conventional versus Human Plasma-Like Medium (HPLM) to identify compounds that were "missed" when screening using the artificial culture condition. Sets of conditional anticancer compounds spanned phases of clinical development and included non-oncology drugs were assessed. […] We also traced conditional phenotypes for several chemotherapeutics to availability of HPLM-specific metabolites and confirmed others for compounds whose reported targets are encoded by nonessential genes. Our findings establish generalizable strategies for exploiting conditional lethality in HPLM to reveal therapeutic candidates and mechanisms of action in cancer cells.
Described herein are the results of each viability screens against three cell lines: NOMO1 (an acute myeloid leukemia cell line); P12-Ichikawa (a T-cell acute lymphoblastic leukemia); and SEM (a B-cell ALL). Each assay was screened using 3 different cell culture media: homemade human plasma-Like medium with 10% dialyzed fetal bovine serum (HPLM+ds); RPMI1640 with 10% untreated FBS and 5mM glucose (RPMI+s); and RPMI1640 with 10% dialyzed fetal bovine serum and 5 mM glucose (RPMI+ds).
PROTOCOL TABLE (as described by Inglese J, Shamu CE and Guy RK. 2007)
SEQUENCE No. (e.g., 1, 2, 3, etc.); […] (e.g., Cells, Incubation, Reagent, etc.); VALUE and DESCRIPTION.
1; Cells; 5 uL; white, solid bottom 1536-well Greiner assay plate.
2; Compounds; 23 nL; Kalypsis pin tool (Wako USA) equipped with a 1536-well pin head to transfer to the assay plates.
3; Incubation; 48 hours; 37C incubation.
4; Reagent; 3 uL; CellTiter Glo (Promega).
5; Incubation; 5 min, room temperature
6; Detection; Luminescence, Viewlux PerkinElmer.
NOTES (numbers refer to Sequence numbers above)
1. Briefly, 5 ul of cell reagent was dispensed using a Multidrop Combi Dispenser. The NOMO1 and SEM cells were plated at 500 cells/well and the P12-Ichikawa line at 1000 cells/well.
2. After seeding the cells, 23 nL of MIPE 4.1 library compounds (in DMSO) were added to each plate using a Kalypsys 1536 Pintool dispenser. Bortezomib at final concentration of […] and DMSO were added to each plate as positive and negative controls respectively. For each screen, MIPE 4.1 compounds were added over an eleven-point concentration range […] in 3-fold dilutions.
3. Each plate was covered with a stainless steel gasketed lid to prevent evaporation and incubated for 48 hour at 37C, 95% relative humidity, and 5% CO2.
4-5. Three microliter CellTilter-GloTM luminescent substrate mix (Promega) reagent was added to the assay plate and incubated at room temperature for 5 min.
6. The luminescence signal was measured using a ViewLux (PerkinElmer) multiplate reader with a 2 second exposure time per plate. Data for each compound were normalized as percent viability such that measurements for DMSO and the empty well controls in each plate were defined as 100% and 0%, respectively.
Potency is read from the fitted curve at half-maximal effect.

Row | SMILES | viability | Potency
1 | C[C@]12CCC(=O)C(O)=C1CC[C@@H]1[C@H]3CCC(=O)[C@@]3(C)CC[C@@H]12 | 97.3% | 
2 | CC(O)(CS(=O)(=O)c1ccc(F)cc1)C(=O)Nc1ccc(C#N)c(C(F)(F)F)c1 (stereo not given) | 75.3% | 
3 | c1ccc2c(CN3CCNCC3)cccc2c1 | 86.2% | 
4 | COC[C@@H](NC(C)=O)C(=O)NCc1ccccc1 | 90.4% | 
5 | COc1ccc2c(c1)[C@]13CCCCC1C(C2)N(C)CC3 (stereo not given in full) | 118% | 
6 | C[C@]12CC[C@@H]3[C@@H](CCC4=CC(=O)CC[C@@H]43)[C@@H]1CC[C@@H]2OC(=O)CCc1ccccc1 | 90.5% | 
7 | CC(=O)OCC1=C(C(=O)O)N2C(=O)[C@@H](N)[C@@H]2SC1 | 80.5% | 
8 | O=S(=O)(F)Cc1ccccc1 | 85.7% | 
9 | C[C@@H]1O[C@@H](O[C@@H]2C=C3CC[C@@H]4[C@@H](CC[C@]5(C)[C@H](c6ccc(=O)oc6)CC[C@@]45O)[C@@]3(C)CC2)[C@H](O)[C@H](O)[C@H]1O |  | 23.5 nM (active)
10 | CCOc1ccccc1-n1c(C(C)N2CCN(C(=O)COc3ccc(Cl)cc3)CC2)nc2ccccc2c1=O (stereo not given) |  | 1050 nM (active)
11 | O=c1[nH]c2ccccc2n1C1CCN(Cc2ccc(-c3[nH]c4cc5ncnc5cc4nc3-c3ccccc3)cc2)CC1 | 80.5% | 
12 | COc1ccc(C(=O)c2c(C)n(CCN3CCOCC3)c3cc(I)ccc23)cc1 |  | 20900 nM (active)
13 | CCCC(C)(COC(N)=O)COC(=O)NC(C)C (stereo not given) | 104% | 
14 | CC(C)(C)[C@]1(O)C[C@@H]2OC(=O)C[C@@]23C(=O)O[C@@H]2OC(=O)[C@H](O)C213 (stereo not given in full) | 103% | 
15 | CN1C(=O)CCS(=O)(=O)C1c1ccc(Cl)cc1 (stereo not given) | 103% | 
16 | CCc1c(C(=O)C(N)=O)c2c(OCC(=O)O)cccc2n1Cc1ccccc1 | 86.5% | 
17 | CC(=O)N(C)c1cccc(-c2ccnc3c(C(=O)c4cccs4)cnn23)c1 | 92.7% | 
18 | CC(C)[C@]12O[C@@H]1[C@@H]1O[C@]13[C@]1(O[C@H]1C[C@@H]1C4=C(CC[C@@]13C)C(=O)OC4)[C@H]2O |  | 1.2 nM (active)
19 | O=c1cccc2n1CC1CNC[C@H]2C1 | 92.5% | 
20 | Cc1ccccc1-n1c(Cn2cnc3c(N)ncnc32)nc2cccc(C)c2c1=O |  | 296 nM (active)

Row | SMILES | viability | Potency
21 | CC(C)N[C@@H]1CCn2c(=O)[nH]c3cccc(c32)[C@@H]1O | 100% | 
22 | O=C(O)CNC(=O)c1c(O)c2ccccc2n(Cc2ccccc2)c1=O | 101% | 
23 | CC(=O)Nc1ccc(OC[C@](C)(O)C(=O)Nc2ccc([N+](=O)[O-])c(C(F)(F)F)c2)cc1 | 65.7% | 
24 | CCOC(=O)c1cncn1[C@H](C)c1ccccc1 | 95.1% | 
25 | CC(=Cc1csc(C)n1)[C@@H]1C[C@H]2O[C@]2(C)CCC[C@H](C)[C@@H](O)[C@@H](C)C(=O)C(C)(C)[C@@H](O)CC(=O)O1 | 17.8% | 
26 | CNC(=O)N1N=C(c2ccc(N)cc2)c2cc3c(cc2CC1C)OCO3 (stereo not given) |  | 10500 nM (active)
27 | O=C(Oc1ccc([N+](=O)[O-])cc1)N1CCC(C(O)(c2ccc3c(c2)OCO3)c2ccc3c(c2)OCO3)CC1 | 99.5% | 
28 | CC(C)(O)C(=O)Nc1ccc([N+](=O)[O-])c(C(F)(F)F)c1 | 93.8% | 
29 | Cc1ncc(OC[C@@]2(c3cccc(F)c3)C[C@H]2C(=O)Nc2ccc(F)cn2)c(C)n1 | 82.7% | 
30 | C[C@@H]1[C@@H](C(=O)C[C@H]2O[C@@H]3O[C@]4(C)CC[C@@H]5[C@H](C)CC[C@@H]([C@H]2C)[C@@]35OO4)O[C@@H]2O[C@]3(C)CC[C@H]4[C@H](C)CC[C@@H]1[C@@]24OO3 |  | 26400 nM (active)
31 | C=C(C)[C@H]1Cc2c(ccc3c2O[C@@H]2COc4cc(OC)c(OC)cc4[C@@H]2C3=O)O1 |  | 5260 nM (active)
32 | O=C1C=CC[C@@H]2[C@H]3CCCN4CCC[C@@H](CN12)[C@@H]34 | 103% | 
33 | O=C(O)c1nn(Cc2ccc(Cl)cc2Cl)c2ccccc12 | 67.4% | 
34 | C[C@@H]1[C@@H](CC(C[C@H]2O[C@@H]3O[C@]4(C)CC[C@@H]5[C@H](C)CC[C@@H]([C@H]2C)[C@@]35OO4)C[S+](=O)([O-])c2ccc(COC(=O)N(C)C)cc2)O[C@@H]2O[C@]3(C)CC[C@H]4[C@H](C)CC[C@@H]1[C@@]24OO3 (stereo not given in full) |  | 743 nM (active)
35 | CN[C@@H]1Cc2cccc3[nH]c(=O)n(c23)C1 | 96.8% | 
36 | CC(C)(O)C=CC(=O)[C@](C)(O)[C@H]1[C@H](O)C[C@]2(C)[C@@H]3CC=C4[C@@H](C=C(O)C(=O)C4(C)C)[C@]3(C)C(=O)C[C@@]12C |  | 59 nM (active)
37 | COc1cc(C(=O)N2CC[C@@H](O)[C@@H](N)C2)cc2nc(-c3cc4ccccc4n3CC3CC3)n(C)c12 |  | 1320 nM (active)
38 | CCNC(=O)C[C@@H]1N=C(c2ccc(Cl)cc2)c2cc(OC)ccc2-n2c(C)nnc21 |  | 935 nM (active)
39 | NC1CC1c1ccccc1 (stereo not given) | 91.5% | 
40 | COC[C@H]1OC(=O)c2coc3c2[C@@]1(C)C1=C(C3=O)C2CCC(=O)[C@@]2(C)C[C@H]1OC(C)=O (stereo not given in full) | 105% | 
